Results taken from PubChem BioAssay AID488890 (Southern Research Specialized Biocontainment Screening …, 2010).
The campaign covered roughly 320,000 compounds. About 1,300 (0.41%) were called active. Not shown: some 3% with an inconclusive outcome. How the calls were made is not given here. Not all results are given here. Results with a measured potency or affinity are listed apart.

Assay: growth inhibition of non-replicating M. tuberculosis (AID 488890);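 further: plate controls were DMSO cells for no effect and high antibiotic wells for full effect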
Conditions: Mycobacterium tuberculosis non-replicating, at 25 µM, stronger effect = higher value

| SMILES | inhibition [%] |
| --- | --- |
| CCc1ccccc1NC(=O)c1noc(C(C)C)c1[N+](=O)[O-] | -10.1 |
| Cc1nn(Cc2ccccc2Cl)c(C)c1NC(=O)c1noc(C(C)C)c1[N+](=O)[O-] | -8.32 |
| O=C1CN(S(=O)(=O)c2ccccc2)CCN1 | 3.07 |
| O=C(CC(c1ccccc1)c1ccccc1O)NCc1ccccc1Cl (stereo not given) | 23.8 |
| O=C1CSC(=S)N1c1cccnc1 | 11.9 |
| O=C(O)c1ccc(N2C(=O)CSC2=S)cc1 | 74.2 |
| O=C(O)c1ccc(N=C2SCC(=O)N2Cc2ccccc2)cc1 | 7 |
| O=C1CSC(=Nc2ccc(Cl)cc2)N1Cc1cccnc1 | 1.07 |
| N#Cc1ccc(OCC(O)CN2CCN(CC(O)COc3ccc(C#N)cc3)CC2)cc1 (stereo not given) | -21.4 |
| Cc1ccc(-c2nnc(-c3cccnc3)o2)cc1 | 37.8 |
| Brc1ccc(-c2nnc(-c3cccnc3)o2)cc1 | 68.4 |
| CN(C)S(=O)(=O)c1cccc(-c2nnc(SCc3cc(Cl)cc4c3OCOC4)n2N)c1 | 23.1 |
| Cc1onc(-c2ccccc2Cl)c1C(=O)Nc1ccccc1O | 8.07 |
| CN1CC(=O)NC1=NC(=O)c1cc(F)c(F)cc1Cl | -0.31 |
| CN1CC(=O)N/C1=N\C(=O)Nc1ccc(O)cc1 | -12.3 |
| COc1ccc(C2NC(=S)NC(C)=C2C(=O)Nc2ccccn2)cc1OC (stereo not given) | -7.65 |
| Cc1ccc(COC(=O)c2cc(S(=O)(=O)N3CCOCC3)ccc2C)cc1 | 40.1 |
| C/C(=N/NC(=O)c1ccncc1)c1cc2ccc(O)cc2oc1=O | 78.4 |
| C/C(=N\NC(=O)c1ccncc1)c1cc2ccccc2o1 | 69.3 |
| COc1ccc(/C(C)=N/NC(=O)c2ccncc2)cc1 | 67.2 |
| COc1ccc2oc(=O)c(/C(N)=N/NC(=O)c3ccncc3)cc2c1 | 61.4 |
| O=C(CCC(=O)N1CCOCC1)NCCc1ccc(F)cc1 | 5.21 |

| SMILES | inhibition [%] |
| --- | --- |
| CC(C)C(NCC(=O)Nc1ccccc1C(=O)NC1CC1)c1ccccc1 (stereo not given) | 19.6 |
| CCC(C)(C)NS(=O)(=O)c1cc(CN2C(=O)c3cccnc3C2=O)ccc1OC | 17.1 |
| CCOC(=O)N1CCN(C(=O)COc2ccc3c(c2)C(=O)CC2(CCN(C(C)=O)CC2)O3)CC1 | -4.94 |
| O=C1CC2(CCCCC2)Oc2ccc(OCC(=O)N3CCOCC3)cc21 | 43.3 |
| O=C(CCNC(=O)c1ccco1)Nc1ccc(Cl)c(C(F)(F)F)c1 | 4.07 |
| COc1ccc(C(=O)CC(=O)c2ccc(OC)cc2)cc1 | 19.6 |
| COc1ccc(C(=O)CCNc2cccc(Cl)c2)cc1 | 73.7 |
| O=C(Nc1ccc(Cl)c(C(F)(F)F)c1)c1ccco1 | 71.2 |
| O=C(/C=C/Nc1ccc(F)cc1)c1ccco1 | -1.7 |
| O=C(CNC(=O)c1ccco1)Nc1cccc(Cl)c1 | -9.33 |
| O=C(CCNc1cc(Cl)cc(Cl)c1)c1ccco1 | -7.67 |
| O=C(CNC(=O)c1ccco1)Nc1ccc(F)cc1 | -22.8 |
| O=C(CN1C(=O)NC2(CCCCC2)C1=O)N1CCN(c2ncccn2)CC1 | 3.11 |
| CC(C)(SC(=S)N1CCCCCC1)C(=O)O | 13.4 |
| CC1=C(C(=O)NCc2ccc3c(c2)OCO3)C2(CCC(C)CC2)OC1=O (stereo not given) | 1.75 |
| COc1ccccc1-n1cnnc1SC(C)C(=O)Nc1ccc(NC(C)=O)cc1 (stereo not given) | -12.2 |
| Oc1c(C(c2ccc(F)cc2)N2CCc3ccccc3C2)sc2ncnn12 (stereo not given) | 13.3 |
| Cc1cc(C)cc(OCc2nnc(SCC(=O)c3ccccc3)o2)c1 | -6.78 |
| C/C(N)=C(/C#N)C(=O)CSc1nnc(C)n1-c1ccccc1 | -16.6 |
| O=C(O)C(F)(F)S(=O)(=O)O | -5.17 |
| Cc1cccc(NC2=NC3(CCCCC3)N=C(N)N2)c1 | 22.2 |
| Cc1ccc(C)c(NC(=S)NCc2ccc3c(c2)OCO3)c1 | 79.5 |

| SMILES | inhibition [%] |
| --- | --- |
| CC(=O)Nc1ccc(Nc2ccc3nonc3c2[N+](=O)[O-])cc1 | 1.34 |
| COc1cccc(CNC(=O)CCNS(=O)(=O)c2ccc3[nH]c(=O)oc3c2)c1 | -5.61 |
| Cc1ccc(C(=O)NCC(=O)Nc2ccc(F)c(F)c2F)cc1 | -13.1 |
| O=C(Cn1nnc(-c2ccccc2)n1)NNC(=O)c1ccco1 | 67.8 |
| COc1cc(/C=N/NC(N)=O)ccc1OC(=O)c1cccs1 | 2.79 |
| O=C(N/N=C\c1ccc(OC(=O)c2ccco2)cc1)c1ccc(Cl)cc1 | 78.6 |
| COc1cc(/C=N/NC(=O)C(N)=O)ccc1OC(=O)c1cccs1 | -4.85 |
| O=C(N/N=C/c1ccc(OC(=O)c2ccco2)cc1)c1ccncc1 | 69 |
| COc1ccc(C(=O)Oc2ccc(/C=N/Nc3ccc(Cl)c(C(=O)O)c3)cc2OC)cc1 | 12.6 |
| O=C(N/N=C\c1ccc(OC(=O)c2cccs2)cc1)c1ccc(Cl)cc1 | 52.2 |
| Cc1ccc(C(=O)N/N=C\c2ccc(OC(=O)c3cccs3)cc2)cn1 | -8.9 |
| COc1cc(/C=N/Nc2ccc(Cl)c(C(=O)O)c2)ccc1OC(=O)c1ccccc1F | 39 |
| COc1ccc(C2CC(C(F)(F)F)n3ncc(C(=O)O)c3N2)cc1OC (stereo not given) | -8.85 |
| COc1cc(OC)cc(C(=O)NC(=S)N2C[C@H]3C[C@H](C2)c2cccc(=O)n2C3)c1 | -9.19 |
| CN(CC(=O)NCc1cccnc1)S(=O)(=O)c1ccc(F)cc1 | -7.08 |
| COc1ccc(/C=N/NC(=O)c2ccccc2OCc2ccccc2)c(OC)c1 | 32 |
| C/C(=N\NC(=O)Cc1ccc([N+](=O)[O-])cc1)c1cccnc1 | -2.22 |
| Cc1cc(C(=O)NNC(=O)c2cccs2)c(C)o1 | 5.92 |
| COc1ccccc1C(=O)Nc1ccc(S(=O)(=O)Nc2nccs2)cc1 | 16 |
| COc1cccc(C2C(C#N)=C(N)SC(c3ccccc3)C2[N+](=O)[O-])c1 (stereo not given) | 20.5 |
| Cc1ccccc1C1=NC(c2ccc(F)cc2F)ON1 (stereo not given) | 8.21 |
| O=C(NCCCN1CCOCC1)c1ccccc1-c1ccccc1 | 3.82 |

| SMILES | inhibition [%] |
| --- | --- |
| CSc1ccccc1NC(=O)c1cc(C)on1 | 1.57 |
| COc1cc(C(=O)Nc2nc(OC)c(-c3ccccc3)c(OC)n2)cc(OC)c1OC | -16.2 |
| CCOc1cc(/C=N/NC(=O)COc2ccccc2C)ccc1OC(=O)c1cccs1 | 9.01 |
| COc1ccc(/C=N/NC(=O)c2ccc(Br)cc2)cc1CN1CCOCC1 | -2.91 |
| COc1cc(/C=N/NC(=O)c2ccncc2)ccc1OC(=O)c1cc(OC)c(OC)c(OC)c1 | 52.1 |
| CCOc1cc(/C=N/NC(=O)COc2ccc(C)cc2)ccc1OC(=O)c1cccs1 | 48.1 |
| COc1cc(/C=N/NC(=O)COc2ccccc2C)ccc1OC(=O)c1cccs1 | 30.8 |
| COc1ccc(/C=N/NC(=O)c2cccnc2)cc1CN1CCOCC1 | 8.75 |
| COc1cc(/C=N/NC(=O)CNC(=O)c2ccccc2)ccc1OC(=O)c1cccs1 | 39.5 |
| COc1cc(/C=N\NC(=O)c2ccc(C)nc2)ccc1OC(=O)c1cccc(F)c1 | -1.23 |
| COc1cc2[nH]c(=O)n(CCC(=O)NCCC(C)C)c(=O)c2cc1OC | -11 |
| O=C(NCCC1CCCCN1S(=O)(=O)c1cccs1)C(=O)NCc1ccccc1 (stereo not given) | 10.3 |
| CC1(C)CC(=O)C=C(/C=C/c2ccccc2)C1 | -7.3 |
| COc1ccc(CN(C)C(=O)c2ccc(NS(=O)(=O)c3ccc4[nH]c(=O)[nH]c4c3)cc2)c(OC)c1OC | 35.7 |
| O=C(N/N=C/C(Br)=C/c1ccccc1)c1ccccc1F | 49.9 |
| O=C(c1cc(S(=O)(=O)N2CCC3(CC2)OCCO3)ccc1F)N1CCC2(CC1)OCCO2 | -5.64 |
| CCOCC(=O)OCC(=O)NC12CC3CC(CC(C3)C1)C2 | -7.93 |
| CCOC(=O)N1CCN(C(=O)NC23CC4CC(CC(C4)C2)C3)CC1 | -9.51 |
| CCCN1CCN(S(=O)(=O)c2ccc(-n3cnnn3)cc2)CC1 | 0.97 |
| COc1ccc(CCNC(=O)C2CCCN(S(=O)(=O)N3CCCCCC3)C2)cc1OC (stereo not given) | 14.5 |
| CCOc1ccc(/C=C/C(=O)N(CC)CC(=O)Nc2ccc3c(c2)OCCO3)cc1OC | 13.6 |
| COc1ccc(N2CCN(Cc3nc4cc(Cl)ccc4c(=O)[nH]3)CC2)cc1 | 0.72 |

| SMILES | inhibition [%] |
| --- | --- |
| CCCn1nnnc1NCc1ccc(N(C)C)cc1 | 2.84 |
| CCCn1nnnc1NCc1ccc(OC)cc1 | 37 |
| CC(C)c1ccc(CNc2nnnn2C)cc1 | 44.6 |
| CCCn1nnnc1NCc1ccc(F)cc1 | 24.5 |
| CN(Cc1ccccc1)C(=O)COC(=O)C1CCN(S(=O)(=O)c2ccc(Cl)c(C(F)(F)F)c2)CC1 | -14.1 |
| CC1CCN(C(=O)C2CCC(CNc3c(N4CCCCC4)c(=O)c3=O)CC2)CC1 (stereo not given) | 15.8 |
| Cc1ccc(-n2cc(CNCCN3CCOC3=O)c(-c3ccc(F)cc3)n2)cc1 | 26.6 |
| OCc1cn(-c2ccccc2)nc1-c1ccc(-c2nn(-c3ccccc3)cc2CO)cc1 | -3.64 |
| COc1ccc(-c2nn(-c3ccccc3F)cc2CNCCn2nc(C)cc2C)cc1 | 52.6 |
| O=Cc1cn(-c2ccccc2)nc1-c1ccc(F)cc1 | 1.85 |
| O=C(c1ccc2oc(Cc3ccc(Cl)cc3)nc2c1)N1CC[C@H](O)C1 | -2.21 |
| CC#CCN(Cc1ccco1)C(=O)c1ccc(OC2CCN(Cc3ccccn3)CC2)cc1 | 10.1 |
| COc1ccc(/C=C(/C#N)C(=O)Nc2cccnc2)cc1OC | -2.65 |
| C#CCOCCOCCOCCNc1nc(N2CCN(C(=O)C([C@@H](C)CC)n3cc(C(N)CC(C)C)nn3)CC2)nc(N2CCN(C(=O)[C@H](CCC(=O)O)n3cc(C(N)CC(C)C)nn3)CC2)n1 (stereo not given in full) | -10.1 |
| Cc1ccccc1N=C(NO)c1nonc1N | -6.6 |
| O=C(O)c1ccc(Cl)c(S(=O)(=O)Nc2cccc(C(=O)Nc3cccc(C(F)(F)F)c3)c2)c1 | 26.6 |
| COc1cc(C=Nc2c(C)cc(C)cc2C)ccc1OC(C)=O | -9.04 |
| COc1cc(SC)ccc1C(=O)Nc1cccc(S(=O)(=O)NC2=NCCC2)c1 | 24.7 |
| O=c1c2cc(F)ccc2sn1-c1ccccc1 | 20.9 |
| Cc1ccc(C)c(-n2sc3ccc(F)cc3c2=O)c1 | -21.9 |
| Cc1ccc(S(=O)(=O)N2CCC(=O)N(C(CO)C(C)C)CC2)cc1 (stereo not given) | -0.84 |
| Cc1ccc(C(=O)c2ccc(C(F)(F)F)cc2)cc1 | 23.7 |
